# Laboratory results published in PMC5540273 (PLoS ONE, 2017).
# What was measured:
# Conditions in all cases: concentration: 1 μM, replicates: in singlicate; n = 1
# [1] = test system: T1, MEK2
# T1 construct: gene MAP2K2
# [2] = test system: T2, MEK3
# T2 construct: gene MAP2K3
# [3] = test system: T3, MEK4
# T3 construct: gene MAP2K4
# [4] = test system: T4, MEK5
# T4 construct: gene MAP2K5
# [5] = test system: T5, MEK6
# T5 construct: gene MAP2K6
# [6] = test system: MELK
# [7] = test system: MERTK
# [8] = test system: MET
# [9] = test system: T6, MINK
# T6 construct: gene MINK1
# [10] = test system: MKK7
# [11] = test system: MKNK1
# [12] = test system: MKNK2
# [13] = test system: T7, MLCK
# T7 construct: gene MYLK3
# [14] = test system: T8, MLK1
# T8 construct: gene MAP3K9
# [15] = test system: MLK2
# [16] = test system: MLK3
# [17] = test system: MRCKA
# [18] = test system: T9, MRCKB
# T9 construct: gene CDC42BPB
# [19] = test system: MST1R
# [20] = test system: T10, MST1
# T10 construct: gene STK4
# 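Further: KINOMEscan kinase panel screen.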
SMILES,%Inh [1],%Inh [2],%Inh [3],%Inh [4],%Inh [5],%Inh [6],%Inh [7],%Inh [8],%Inh [9],%Inh [10],%Inh [11],%Inh [12],%Inh [13],%Inh [14],%Inh [15],%Inh [16],%Inh [17],%Inh [18],%Inh [19],%Inh [20]
COc1cccc(NC(=O)NC2CCN(c3ccnc(Nc4ccc(F)cc4)n3)C2)c1 (centres unmarked) [GSK1379721],22%,0%,26%,86%,0%,8%,14%,0%,0%,0%,23%,0%,0%,0%,0%,0%,6%,0%,28%,0%
CC(C)(C)c1ccc(C(=O)Nc2cn3cc(Cl)ccc3n2)cc1,24%,0%,33%,38%,0%,1%,0%,0%,9%,0%,0%,0%,54%,0%,8%,0%,0%,0%,5%,0%
COc1cc(Nc2nccc(N3CCC(NC(=O)Nc4cc(C)ccc4C)C3)n2)cc(OC)c1OC (centres unmarked) [GSK1379762],0%,0%,7%,99.8%,0%,5%,51%,42%,0%,0%,9%,37%,0%,25%,4%,23%,0%,0%,52%,13%
CC(C)(C)c1ccc(C(=O)Nc2cn3cc(-c4cccnc4)ccc3n2)cc1,36%,13%,0%,95.4%,32%,33%,26%,0%,52%,0%,0%,26%,41%,12%,43%,0%,9%,0%,48%,33%
O=C(Nc1n[nH]c2cc(-c3cccc(F)c3F)ccc12)C1CC1 [SB-733894],11%,15%,1%,45%,20%,0%,0%,0%,58%,0%,0%,20%,18%,0%,0%,4%,6%,17%,6%,0%
Nc1nc(-c2nccs2)c(-c2ccnc3ccccc23)s1 [GW693542],0%,0%,36%,45%,0%,56%,22%,2%,51%,0%,11%,6%,0%,6%,0%,0%,12%,0%,33%,2%
Cl.O=C(Nc1cccc(-c2nn3ncccc3c2-c2ccnc(Nc3cccnc3)n2)c1)c1c(F)cccc1F [GSK312879],9%,10%,40%,88%,0%,3%,12%,0%,0%,20%,0%,30%,0%,0%,31%,1%,1%,8%,26%,17%
Cc1cccc(-c2nc(Nc3cccc(C(N)=O)c3)c3ccccc3n2)n1 [GW876019],27%,14%,0%,20%,0%,24%,11%,19%,5%,0%,0%,0%,0%,4%,0%,0%,38%,32%,0%,31%
O=C(Nc1ccccc1)Nc1cccc(Oc2ccc3nccn3n2)c1,0%,0%,0%,37%,0%,0%,4%,0%,13%,0%,10%,0%,7%,0%,9%,0%,1%,4%,0%,0%
COc1ccc(C2=C(Nc3cccc(C(=O)O)c3)C(=O)NC2=O)cc1 [SB-390765],15%,15%,7%,40%,0%,11%,11%,0%,8%,8%,0%,43%,27%,0%,0%,27%,0%,8%,24%,0%
